Compounds with a hit are over-represented: about 2.4% of the library has one in this group of screens.
ULK1 primary: blocks human autophagy kinase ULK1; AID 1259251; AlphaScreen Atg13 phosphorylation by ULK1, luminescence; inhibition, % at 5.96 µM; actives 1.9% (n = 30,000); in the data active = inhibition above about 43%;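 also: 0% = median of compound wells and 100% = no enzyme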
ASK1 primary: inhibitors of human ASK1 kinase; AID 1159602; AlphaScreen MKK6 phosphorylation by ASK1, luminescence; inhibition, % at 7.44 µM; Q99683; actives 0.99% (n = 22,000); in the data active = inhibition above about 35%;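 also: 0% = median of compound wells and 100% = no enzyme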
The depositor's hits bear a star.

For O=C(O)c1ccc(Cl)nc1 the results were ULK1 primary 11.
`C[C@]12COC(=O)C[C@@H]1CC[C@@H]1[C@@H]2CC[C@@]2(C)[C@H]1CC[C@]2(C)O` gave ULK1 primary 7.
Screening COc1ccc(Cc2nccc3cc(OC)c(OC)cc23)cc1OC returned ULK1 primary 69*.
`Cc1ccc(N=CN(C)C=Nc2ccc(C)cc2C)c(C)c1` gave ULK1 primary 11.
CCOc1ccc2nc(N3CCNCC3)sc2c1 was read as ULK1 primary 3.
O=C1OC(c2ccc(O)c(S(=O)(=O)O)c2)(c2ccc(O)c(S(=O)(=O)O)c2)c2c(Br)c(Br)c(Br)c(Br)c21 was read as ULK1 primary 64*.
O=C(NC1CCC(Nc2ccc3[nH]ncc3c2)CC1)[C@@H](O)c1ccccc1Cl (stereo not given in full) (tested in a mixture with another compound) was read as ULK1 primary 7 and ASK1 primary -6.
Screening COc1ccc(CCN2CCC(=O)CC2)cc1OC returned ULK1 primary -4.

Screens as filed in PubChem.
